Assay outcomes: PubChem BioAssay, National Center for Advancing Translational Sciences (NCATS)
Sampled rows, rich in hits. Any-hit rate of the full collection: about 2.9%.
p53 reactivator = re-activators of mutant p53 | H1299 p53-A138V BP100-luciferase reporter, luminescence, 24 h | Potency, µM (series often up to 92.2 µM), inactives show at the top dose activity change, positive = activation, most hits filed as activators | 0.063% of 320,000 active | AID 504706; note: potency is the fitted concentration of half-maximal effect; % of control where 0% means no effect; nearly all actives have a fitted effect of over 45% in size
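p53-null H1299 cells stably carrying temperature-sensitive p53-A138V and a BP100-luciferase reporter were pinned with compounds (4-point, 1:5 series) and held 24 hrs at 37 deg C. Luminescence was read 10 min after detection reagent.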
ClpP mod = qHTS Assay for Activators of ClpP. ATP-dependent Clp protease proteolytic subunit (Bacillus subtilis (strain 168)), P80244. purified B. subtilis ClpP, FRET peptide cleavage, 20 min. Potency, µM (doses to about 57.5 µM), without a hit: at the top dose activity change, negative = active. 1.9% of 340,000 active; active = well fitted falling curve with a large enough effect; inconclusive = small, poorly fitted or top-dose-only effect; inactive = no such curve, though single readings can be large or run the other way; note: potency is the fitted concentration of half-maximal effect; the source files actives as falling curves though it sought activators and does not explain the sign; nearly all actives have a fitted effect of over 65% in size
Target sequence (P80244 whole entry, looked up): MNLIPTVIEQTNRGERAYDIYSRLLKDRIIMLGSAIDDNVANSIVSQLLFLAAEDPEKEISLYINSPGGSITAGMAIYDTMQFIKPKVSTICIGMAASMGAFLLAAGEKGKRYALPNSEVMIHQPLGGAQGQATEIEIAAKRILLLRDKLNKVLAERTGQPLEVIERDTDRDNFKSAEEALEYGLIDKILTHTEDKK
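FRET quenching reversal measured ClpP activation: 10 microg/mL B. subtilis ClpP at pH 8 with the FRET-FV decapeptide, read at 430 nm after 320 nm excitation. The 20-min minus 0-min signal was scaled between DMSO/no-enzyme wells and ADEP (5.8 microM final).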
GLP1R inv ag = inverse agonists of human GLP-1 receptor | P43220 | HEK293 GLP-1R CRE-luciferase, luminescence, 24 h; GLP-1R form is constitutively active | Potency, µM (doses to about 38.3 µM), without a hit: top-dose activity change, negative = inhibition, usual class: inhibitors | 1.6% of 410,000 active | AID 624417; note: potency is the fitted concentration of half-maximal effect; % is set by controls: 0 for no effect and ±100 for the full control effect; nearly all actives have a fitted effect of over 55% in size
Target sequence (P43220 whole entry, looked up): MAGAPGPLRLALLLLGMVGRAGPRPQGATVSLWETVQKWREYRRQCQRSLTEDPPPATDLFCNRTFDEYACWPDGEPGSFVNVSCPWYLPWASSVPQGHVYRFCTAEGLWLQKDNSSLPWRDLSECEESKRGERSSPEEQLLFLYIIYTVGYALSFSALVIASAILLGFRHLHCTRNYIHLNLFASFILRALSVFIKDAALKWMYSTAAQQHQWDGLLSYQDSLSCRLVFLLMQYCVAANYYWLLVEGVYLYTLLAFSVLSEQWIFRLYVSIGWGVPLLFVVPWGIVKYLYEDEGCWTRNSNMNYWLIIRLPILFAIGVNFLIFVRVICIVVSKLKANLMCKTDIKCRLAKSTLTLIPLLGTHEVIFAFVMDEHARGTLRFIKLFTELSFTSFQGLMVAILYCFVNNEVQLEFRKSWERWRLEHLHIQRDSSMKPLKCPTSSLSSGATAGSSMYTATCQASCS
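HEK293 cells stably co-expressing a cAMP-responsive luciferase reporter and constitutively active GLP-1R were seeded, incubated 12 h, then exposed to compounds for 24 h at 37 C. Luminescence was read 12 min after detection reagent; inverse agonists lower signal.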
GLP-1R agonist = activates the human GLP-1 receptor. Potency, µM (top dose mostly 45.6 µM), for inactives: at the highest dose activation, actives largely listed as activators. P43220. HEK293 GLP-1R CRE-luciferase, luminescence, 4-6 h; cells express a hypersensitive GLP-1R form. 0.007% of 380,000 active; note: potency is the fitted concentration of half-maximal effect; % of control where 0% means no effect
GLP1R cytotox = cytotoxicity in counter-screen for GLP-1R inverse agonists | Potency, µM (titrated, usually from 38.3 µM), without a hit: top-dose activity change, negative = inhibition, hits mostly inhibitors | 0.13% of 410,000 active | HEK293 cAMP-luciferase reporter cells, luminescence, 24 h;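 note: loss of luciferase light is scored as toxicity; potency is the fitted concentration of half-maximal effect; % is set by controls: 0 for no effect and ±100 for the full control effect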
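1536-well qHTS counterscreen of the MLSMR; 200 cells/uL, 12 h pre-incubation, 23 nL cpd, 24 h at 37 deg C 5% CO2, luciferase detection reagent, 12 min RT, luminescence. Inhibition = undesired.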
LDHA inh = blocks human lactate dehydrogenase A; activity change, % (values are at about 110 or 230 µM); purified LDHA, NADH/diaphorase-resazurin fluorescence; hits give low values; 0.15% of 480,000 active; in the data active = activity change below about -30%; inconclusive = mostly about -25% to -30%;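 note: plate controls were DMSO wells for no effect and wells without enzyme for full effect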
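Enzyme activity of human lactate dehydrogenase 5 (2 nM; 0.06 mM NADH, 0.2 mM pyruvate, 5 min, RT) is measured via a resazurin/diaphorase fluorescence readout of residual NADH.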
* = called active by the depositor; ? = inconclusive; nt = not tested or not shown; ! = not confirmed by another sample; [ ] = remark or other dose. Unless noted, calls come from the whole dose curve; as a rule, active = well fitted curve in the direction sought with a large enough effect; inconclusive = small, poorly fitted or top-dose-only effect, or another doubt; inactive = no such curve, though single readings can be large; an effect the other way counts as inactive or inconclusive.

SMILES | p53 reactivator | ClpP mod | GLP1R inv ag | GLP-1R agonist | GLP1R cytotox | LDHA inh
CCNC(=S)N(CCc1c(C)[nH]c2ccc(Cl)cc12)Cc1ccco1 | -4% | -2% | ? | 2% | ? | -2
Nc1cccc2c(=O)[nH][nH]c(=O)c12 | nt | nt | -4% | 7% | -2% | -2
Cc1ccc(C(=O)NN2CC(O)=C(c3nc(-c4cccc([N+](=O)[O-])c4)cs3)C2=N)cc1 | 15% | nt | 43% | 5% | -4% | -21
COc1ccc(S(=O)(=O)Nc2ccc(Cc3ccncc3)cc2)cc1OC | 5% | -3% | 19% | 9% | -8% | 2
COc1ccc2c(COC(=O)c3n[nH]c4ccccc34)cc(=O)oc2c1 | ? | 28µM* | 0% | 4% | -13% | -2
O=C1c2cccc3cc([N+](=O)[O-])cc(c23)C(=O)N1CCN1CCCC1 | ? | nt | 4.5µM* | -13% | 34% | 23
CCN1C(=O)[C@H]2[C@@H](c3ccc(-c4cccc(Cl)c4)cc3)N[C@@](CC(C)C)(C(=O)OC)[C@H]2C1=O | 0% | -3% | -14% | 11% | -14% | -4
Cc1ccc(S(=O)(=O)c2nnn3c2nc(NCc2ccc(F)cc2)c2sccc23)cc1C | nt | 28µM* | 20% | nt | 23% | -2
O=C(/C(C=Nc1ccc(F)cc1)=C(/O)c1ccco1)C(F)(F)F | ? | 25µM* | -26% | 0% | 25% | 3
CC(Oc1cccc(Cl)c1)C(=O)Nc1nc(-c2ccccn2)cs1 (centres undefined) | ? | nt | 5µM* | 1% | ? | 5
COc1ccc(C(=O)Nc2ccc(N3CCOCC3)c(C(F)(F)F)c2)cc1OC | nt | -3% | ? | -3% | ? | 5
COc1cccc(Cn2cccc(NC(=O)NC3CCCCC3)c2=O)c1 | -10% | 28µM* | -21% | 7% | -15% | 10
O=[N+]([O-])c1ccc(C=NNc2ccccc2)cc1 | nt | -2% | 5µM* | -13% | -8% | 0
O=C(O)C1Cc2[nH]cnc2C(c2ccccc2O)N1 (centres undefined) | 3% | 28µM* | 14% | 2% | 7% | 1
O=C(Nc1ccccn1)c1ccc(Cl)s1 | ? | -2% | 6% | 8% | -15% | -2
COC(=O)c1sc2nc[nH]c(=O)c2c1C | -12% | 16µM* | 31% | 2% | 0% | -5
COc1ccccc1-n1c(=O)n(C)c2c(C(N)=O)nc(-c3cccc(OC)c3OC)nc21 | nt | 0% | 8% | 4% | -9% | 5
Cc1ccc(-c2cc(C(=O)Nc3cc(C)on3)c3ccccc3n2)cc1 | 7% | 35µM* | -6% | 2% | 10% | -7
Cc1ccc(CN2CCSc3ccc(C(=O)NCCCN4CCN(C)CC4)cc32)cc1 | ? | 4% | 5.6µM* | 30% | ? | -3
CC(C)C[C@H](NC(=O)OC(C)(C)C)C(=O)N/N=C/C1=Cc2ccccc2OC1C (some centres undefined) | -3% | 28µM* | ? | -4% | ? | 6
O=C(CSc1nc2ccccc2s1)Nc1cccc(C(F)(F)F)c1 | nt | nt | nt | nt | nt | -30*
CCc1nn(CC(=O)NCCCN(CC)CC)c(=O)c2cc3sc(C)cc3n12 | 0% | -10% | 10µM* | 8% | -16% | 1
Cc1ccc([N+](=O)[O-])cc1N=Nc1c(-c2ccc([N+](=O)[O-])cc2)[nH]n(C(N)=S)c1=O | -5% | -1% | ? | -6% | ? | -9
COCC(C)n1c(SCC(=O)N2CCCCC2)nc2ccccc2c1=O (centres undefined) | -6% | -1% | -40% | 3% | -20% | -5
COc1ccc(Br)cc1C(=O)Nc1ccccc1N1CCN(C(=O)c2ccccc2)CC1 | -6% | nt | ? | 17% | 0% | 0
SMILES | p53 reactivator | ClpP mod | GLP1R inv ag | GLP-1R agonist | GLP1R cytotox | LDHA inh
C=CCOc1ccc(C=Nc2ccc(C)cc2C)c(O)c1 | nt | nt | nt | nt | nt | 15
c1cc[n+](CCC[n+]2ccccc2)cc1 | 1% | 0% | 5% | -3% | -3% | -31*!
Cc1c(C)n(CC(O)CN2CCCCC2)c2ccccc12 (centres undefined) | 2% | 32µM* | ? | 0% | -17% | ?
CN1CCN(CCOc2ccc(C#N)cc2)CC1 | nt | nt | nt | nt | nt | -9
C=CCN(C)CC/C=C1\c2ccccc2CSc2ccccc21 | -7% | 3% | ? | 0% | ? | 6
O=S(=O)(Nc1cc(Br)cc2cccnc12)c1cccc2ccccc12 | nt | nt | nt | nt | nt | 11
COc1ccc(-c2nc(C#N)c(N3CCCCC3)o2)cc1 | 2% | -2% | -22% | 28% | 1% | -5
O=c1[nH]c(/C=C/c2ccccn2)nc2ccccc12 | 11µM* | -16% | ? | -4% | 15% | -1
Cc1ccc([N+](=O)[O-])cc1NC(=O)CN(C(=O)c1ccccc1Cl)C1CCCCC1 | 1% | -2% | 10µM* | -12% | -30% | -6
Cc1nn2c(C)c(C(=O)N3CCN(c4ccccc4F)CC3)cnc2c1-c1ccc(F)cc1 | nt | 0% | 9% | nt | 4% | -5
CC1CC(C)(C)OC(c2ccc(C(C)C)cc2)O1 (centres undefined) | nt | -1% | 2% | -8% | 2% | -2
COCCCC1CCN(C(=O)c2cc(COc3ccc(C)nc3)on2)CC1 | -30% | 28µM* | 11% | 17% | 0% | 3
Cc1cc(C)c(S(=O)(=O)Nc2ccc(-c3ccc(N4CCCCCC4)nn3)cc2)cc1C | nt | -11% | 13µM* | nt | -10% | -2
Cc1ccc(-n2nc3ccc(N)cc3n2)c(C)c1 | -1% | 4% | 9% | 11% | 12% | 5
COc1cc2c(cc1OC)C(c1cc3cc(OC)c(OC)cc3[nH]c1=O)N(C(=O)C1CC1)CC2 (centres undefined) | 1% | 28µM* | 34% | 10% | 11% | 4
Cc1cc(S(=O)(=O)NCc2ccc(N3CCN(C)CC3)cc2)c(C)s1 | 0% | nt | 2.2µM* | 0% | 16% | -3
O=C(c1ccc2c(=O)n3c(nc2c1)CCCCC3)N1CCN(c2ccc(F)cc2)CC1 | -5% | nt | 5µM* | 18% | 4% | -12
Cc1c(C(=O)O)sc2nc3n(c(=O)c12)CCCCC3 | nt | 1% | 1% | -5% | -7% | 0
CC(=O)N1N=C(c2ccccc2)CC1c1ccccc1[N+](=O)[O-] (centres undefined) | -1% | -1% | 4% | -6% | 2% | 12
CCCc1cc(=O)oc2cc(OCC(=O)Nc3ccc(S(N)(=O)=O)cc3)ccc12 | 8% | 4% | 4% | -1% | 6% | -37*
Cc1ccn2c(Nc3ccccc3C)c(-c3ccc(N4CCOCC4)cc3)nc2c1 | nt | 4% | 13µM* | nt | -10% | -4
